Data taken from ChEMBL document CHEMBL4888484, “Replenishing the malaria drug discovery pipeline: Screening and hit evaluation of the MMV Hit Generation Library 1 (HGL1) against asexual blood stage Plasmodium falciparum ,using a nano luciferase reporter read-out” (2022).
Several values for one entry are separate records, joined by “and”; a condition that tells them apart may be missing. Equal entries are not always repeated. Among all 4,800 compounds or so, about 410 (8.5%) showed an effect of 50% or more. The full list was thinned out, with strong results kept by preference.

System: Plasmodium falciparum
Experiment: Confirmatory screen in NF54 pLDH assay, in single point, at 2uM, 72h
Format: functional, Erythrocyte
Details: timepoint 72 hour

COc1ccc(NC(=O)N2CC[C@H](CC(=O)NCc3ccccc3)C2)cc1OC
% Inhibition: -11%

Cc1cc(C(=O)N2CCC3(CCNCC3)CC2)ccc1F
% Inhibition: 7%

C[C@@H](C(=O)Nc1ncc[nH]1)c1ccc2c(c1)[nH]c1ccc(Cl)cc12
% Inhibition: 16%

CN(Cc1nccn1C)C(=O)c1cc2ccccc2[nH]1
% Inhibition: 15%

Cc1cc(NC(=O)[C@@H](c2ccccc2)N2CCCCC2=O)sn1
% Inhibition: 1%

Cc1cc(F)c(C(=O)Nc2nc(-c3cnn(C)c3)cs2)cc1F
% Inhibition: -4%

Oc1nccc(C(F)(F)C(F)(F)F)n1
% Inhibition: -3%

CON(C)C[C@H](O)Cn1cc(Nc2ncnc3cc(F)ccc23)cn1
% Inhibition: 5%

Cc1sc2ncnc(N3CCCCC3)c2c1C(=O)NCc1cccc(Cl)c1
% Inhibition: 10%

O=C(NCc1cccc(Cl)c1)[C@H]1CCCN(c2nc3cccnc3n(Cc3ccccc3)c2=O)C1
% Inhibition: -7%

CCc1nc2cc(N3CCC(C(=O)Nc4ccc5c(c4)OCO5)CC3)cnc2nc1CC
% Inhibition: 8%

Cn1cc(C(=O)NCC2CCN(S(=O)(=O)c3cccs3)CC2)cn1
% Inhibition: 2%

CC(C)c1cc(=O)[nH]c(-n2nc(C3CC3)cc2NC(=O)c2ccc(F)cc2)n1
% Inhibition: 89%

O=C(Nc1ccc(NC2CCOCC2)cc1)c1cc(F)c(O)c(F)c1
% Inhibition: -10%

O=S(=O)(c1ccccc1C(F)(F)F)N1CC[C@]2(CCN(c3cccnc3)C2)C1
% Inhibition: 10%

O=C(O)c1cc(-c2ccc3c(c2)OCCO3)nc2c(Br)cc(Br)cc12
% Inhibition: 3%

O=C1CCC(Nc2ccc(Br)cn2)C(C2CC2)N1 (stereo not drawn)
% Inhibition: 15%

O=C1c2ccccc2N[C@]2(C(=O)Nc3ccccc32)N1c1ccc2c(c1)OCO2
% Inhibition: -25%

O=C1NCCC[C@@H]1Nc1ccc(C(F)(F)F)nn1
% Inhibition: 2%

Cn1c(C(C)(C)C)nc2cc(NC3CCC4(CC3)OCCO4)ccc21
% Inhibition: -16%

O[C@H]1Cc2ccccc2[C@H]1Nc1nc(-c2ccccn2)nc2c1CCNC2
% Inhibition: -7%

COCc1cnc(NC(=O)NC2(c3ncccn3)CCOCC2)s1
% Inhibition: 10%

O=C(Nc1ccn(Cc2cccnc2)n1)c1ccc(-c2ccccc2F)o1
% Inhibition: 6%

COc1cccc(-c2nn(-c3nc(-c4ccccc4)cc(C(F)(F)F)n3)c(-c3cccc(OC)c3)c2Cl)c1
% Inhibition: 35%

COc1ccccc1CC(=O)NC[C@H](C)O
% Inhibition: 14%

CC(C)(C)OC(=O)Cn1cc(CO)nn1
% Inhibition: 10%

Cn1nc(C(=O)NC2CCCCC2)cc1C(=O)NC1CCCCC1
% Inhibition: 12%

O=C1OC2(c3ccccc31)C(c1ccccc1)CC(=O)N2Cc1ccccc1 (stereo not drawn)
% Inhibition: -21%

Cc1nnc(CNC(=O)Nc2cccc3c4c(oc23)CCCC4)o1
% Inhibition: 72%

O=c1[nH]c(=O)n(Cc2cc(Cl)cc3c2OCOC3)cc1Cl
% Inhibition: 12%

COc1ccc(-[n+]2c(-c3ccc(-c4ccccc4)cc3)cn3c2COCC3)cc1
% Inhibition: 60%

Cc1ccc(C)c(N2CCN(c3ncc4c(=O)n(-c5ccc6c(c5)OCO6)c(=O)[nH]c4n3)CC2)c1
% Inhibition: 3%

CS(=O)(=O)Nc1nc2ccc(NC(=O)c3cc(-c4ccccc4)nc4ccccc34)cc2s1
% Inhibition: 3%

N#Cc1c(CN2CCOCC2)cc(=O)n2c1[nH]c1ccccc12
% Inhibition: 0%

COc1cc(CN(C)[C@H]2CCc3nnc(C4CCOCC4)n3CC2)cc(OC)c1
% Inhibition: 1%

CC1(C)Oc2ccc(NC(=O)COc3ccccc3)cc2NC1=O
% Inhibition: 12%

CC1CN(CCCNC(=O)Cc2c[nH]c3ccc(F)cc23)CC(C)O1 (stereo not drawn)
% Inhibition: -4%

CC(=O)N(C)CC(=O)Nc1ccccc1NCC1CCCCC1
% Inhibition: 12%

COc1cc(C(=O)NC(C)(C)c2c(C)noc2C)on1
% Inhibition: 7%

Cc1ccc(C(=O)N2CCCC23CCC3)nn1
% Inhibition: -9%

Cc1cccc2c(-c3cc(N)nc(N)n3)c[nH]c12
% Inhibition: 100%

CCN1C(=O)Cc2cc(NS(=O)(=O)Cc3ccccc3)ccc21
% Inhibition: 12%

Brc1cc(Br)c2nc(-c3ccc(C4CCCCC4)cc3)ccc2c1
% Inhibition: 12%

CCN1CCN(C(=O)c2ccccc2N2CCC(NC(=O)c3cccc(Br)c3)CC2)CC1
% Inhibition: 40%

Cc1nn(C)c(Cl)c1CNCc1ccc(N2CCCCC2)nc1
% Inhibition: -13%

O=C(c1cccc2cc[nH]c12)N(CC1CC1)C1CC1
% Inhibition: 12%

CS(=O)(=O)n1c(CCCc2ccccc2)nc2ccccc21
% Inhibition: 15%

CCOC(=O)N1CCC(NC(=O)c2cn[nH]c2-c2ccc(OCC)c(Cl)c2)CC1
% Inhibition: 10%

CCN1CCN(c2cccc(NC(=O)c3cc(F)cc4c(=O)c5cc(F)ccc5[nH]c34)c2)CC1
% Inhibition: 96%

Fc1ccccc1N1CCN(c2c3c(nc4nc(Cc5ccc(Cl)cc5)nn24)CCCC3)CC1
% Inhibition: 7%

CC(=O)Nc1ccc(-c2cn3c4ccccc4ccc3[n+]2C)cc1
% Inhibition: 67%

CC(C1Cc2ccccc2O1)N(C)Cc1nccn1S(=O)(=O)N(C)C (stereo not drawn)
% Inhibition: -8%

CCCN(CCC)CCN1C(=O)[C@@H]2C(C(=O)Nc3cc(Cl)cc(Cl)c3)[C@@H]3C=C[C@]2(O3)C1C(=O)NC1CCCCC1 (stereo partly drawn)
% Inhibition: 50%

Cc1cncn1C1CCN(C(=O)C2(Cc3ccccc3)CC3CCC2C3)CC1 (stereo not drawn)
% Inhibition: -1%

C#CCn1ccc(O)c(Cc2ccccc2)c1=O
% Inhibition: 14%

c1cc(-c2nc3cc4ccccc4cc3[nH]2)nc(-c2nc3cc4ccccc4cc3[nH]2)c1
% Inhibition: 97%

C[C@H]1CCN(c2nc(-c3ccccn3)nc3c2CCC3)C1
% Inhibition: 93%

Nc1ncc(C(=O)N2CCC3(CCCCCC3)C2)s1
% Inhibition: 98%

CC[C@@H](CO)NC(=O)Nc1ccc(F)cc1
% Inhibition: 8%

Cc1ccccc1-c1cc2c(N3CCN(C4CCCCC4)CC3)nccn2n1
% Inhibition: 4%

CCc1ccc(C(=O)N2CCCN(c3nc(C4CCOCC4)nc4c3cnn4-c3ccccc3)CC2)cc1
% Inhibition: -7%

COc1ccc(C(=O)n2nc(Nc3ccccc3Cl)cc2Nc2ccccc2Cl)cc1
% Inhibition: 12%

COc1ccc2[nH]c3c(c2c1)CC(C(=O)O)NC3c1ccc(OC)c(CN2CCN(c3ccccc3F)CC2)c1 (stereo not drawn)
% Inhibition: 72%

COc1ccc(-c2[nH]ncc2C(=O)NCC2CCCCC2)cc1OC
% Inhibition: 6%

COC(=O)c1cccc(C#Cc2cccc(NC(=O)c3cnc(C)cn3)c2)c1
% Inhibition: -9%

COCc1c(C(=O)N2CCC[C@@H]2CCc2ncc(C)n2C(C)C)noc1C
% Inhibition: 13%

CCOC(=O)c1c(CN2CCCC2)n(C)c2cc(-c3cccnc3)c(O)c(Cn3ccnc3)c12
% Inhibition: 68%

CN1CCN(C2(CNc3ccnc4ccccc34)CCCC2)CC1
% Inhibition: 98%

CCCCN(CC)c1ncc(C(=O)Nc2ccc(OCC)cc2)c(N)n1
% Inhibition: 15%

CN(C(=O)C1CC=CC1)c1ccc(NC(=O)C2CC=CC2)cc1Cl
% Inhibition: -13%

O=c1[nH]nc(-c2ccc3c(c2)CCC3)c2ccccc12
% Inhibition: -1%

O=C(/N=C(/c1ccccc1)N1CCCCC1)C(F)(F)C(F)(F)C(F)(F)C(F)(F)C(F)(F)C(F)(F)F
% Inhibition (2 µM): 1% and 0%

COc1cc(C)c2[nH]c3c(c(=O)c2c1)CN(CC(=O)Nc1ccc(F)c(C)c1)CC3
% Inhibition: 17%

CC(C)N(CC(=O)Nc1nccs1)Cc1ccccn1
% Inhibition: 59%

Clc1ccc(-c2noc(C3CNC3)n2)cc1
% Inhibition: 15%

CC(=O)N1c2c(C)cccc2[C@@H](C)CC1(C)C
% Inhibition: 16%

COc1cc(N2CCn3c(nc4cc(Cl)ccc43)C2)ccc1NC(=O)C1CCCCC1
% Inhibition: -13%

COCCNc1nc(-c2ccccc2OC)c2c(N)n(-c3ccc(F)cc3)nc2n1
% Inhibition: -5%

Cc1noc(C)c1CN1CCNC(=O)CC1
% Inhibition: -14%

COc1ccc(Nc2nc(C(=O)Nc3ncc(C)s3)cs2)cc1OC
% Inhibition: 13%

COc1c[nH]c(C(=O)NC2CCN(Cc3ccccc3)CC2)cc1=O
% Inhibition: 1%

c1ncc(N2CCN3CCC[C@H]3C2)nc1OCC1CCCC1
% Inhibition: -16%

O=C(NCC(F)(F)F)Nc1ccc(CO)cc1
% Inhibition: 3%

CCC1(CC)NC(=O)N(CC(=O)Nc2cccc(CC(=O)OC)n2)C1=O
% Inhibition: -20%

O=C(Nc1[nH]c(=O)ncc1F)c1cc(F)c(F)cc1Br
% Inhibition: 86%

CCc1ccc(NC(=O)c2c(C)sc3ncnc(N4CCCCC4)c23)cc1
% Inhibition: 12%

Cc1ccc2c(c1)N(C(=O)c1c[nH]c(C)cc1=O)CCC2
% Inhibition: -3%

CN(C)c1nccc(NC[C@H](N)c2ccccc2)n1
% Inhibition: -12%

Cc1cc(C(=O)N[C@H]2CCS(=O)(=O)C2)nc(N(C)C)n1
% Inhibition: 2%

N#Cc1c(NC(=O)CN2CCC[C@@H]2CO)sc2c1CCCCC2
% Inhibition: 0%

CCOc1ccc2sc(NC(=O)Cn3cnc4nc(N5CCCCC5)sc4c3=O)nc2c1
% Inhibition: -1%

O=C(C[C@H]1CCN(C(=O)Nc2ccc3c(c2)OCCO3)C1)NCc1ccncc1
% Inhibition: 7%

COC(=O)c1cc(NC(=O)N2CCO[C@H](C(=O)OC)C2)c(F)cc1F
% Inhibition: 6%

O=C(NCCN1CCCC1)c1ccc2c(c1)OCCO2
% Inhibition: -7%

CCc1ccc(-n2c(=O)[nH]c3nc(N4CCN(c5ccccc5F)CC4)ncc3c2=O)cc1
% Inhibition: -25%

Cc1cc(C(=O)N[C@@H](C)C(=O)N2CCCCC2)c2nc3n(c2n1)CCCCC3
% Inhibition: 8%

O=C(Nc1ccc(N2CCn3c(nc4ccccc43)C2)cc1)c1ccc(F)cc1
% Inhibition: 14%

Oc1ccc(-n2c(-c3ccccc3)ccc2-c2ccccc2)cc1
% Inhibition: 12%

COc1cc2c(cc1Cl)-n1cccc1C1(CCNCC1)N2
% Inhibition: -15%

COc1cc(C)sc1C(=O)NCc1csc(=O)[nH]1
% Inhibition: -7%

CN1CCC(NCC[C@@H](Cc2ccccc2Cl)c2ccc(Cl)cc2)CC1
% Inhibition: 92%

CCOc1c(CNC[C@H](C)O)cc(Br)cc1OC
% Inhibition: 5%

Cc1ccc(C)c(S(=O)(=O)NCCNc2ccc(Nc3ccncc3)nn2)c1
% Inhibition: 29%
